Experiment [1] can be described thus: antimalarial activity against Dd2 strain (AID 2302;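 active means growth inhibition above 50% at the single 2 µM test dose, taken to imply half-maximal potency below 2 µM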;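 further: 0% = DMSO untreated growth and 100% = chloroquine plus artemisinin killed control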). Particulars: P. falciparum Dd2 in RBCs, LDH growth readout, 72 h; at 2 µM; stronger effect = higher value.
The nature of experiment [2]: human hepatoma cell viability loss – ATP luminescence, cytotoxicity control for P. falciparum antimalarial project, primary screen (AID 2303;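 active means inhibition above 50%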;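 further: 0% = DMSO wells and 100% = digitonin-killed cells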). Conditions: HepG2 viability, 24-48 h, at 10 µM, stronger effect = higher value.
Experiment [3] concerns the target L-lactate dehydrogenase (Plasmodium falciparum (isolate CDC / Honduras)) (UniProt Q27743). Kind of experiment: PfLDH activity inhibition – cell lysate, 3D7 strain, counter-screen for P. falciparum growth inhibition project (AID 2304).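 Further: 0% = vehicle and 100% = reference inhibitor.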 Conditions: P. falciparum 3D7 crude extract, LDH APAD/NBT absorbance; at 2 µM; stronger effect = higher value.
Experiment [4] in a line: inhibition of 3D7 malaria parasite growth – strain 3D7 (AID 2306).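 Further: 0% = DMSO wells and 100% = chloroquine plus artemisinin control wells.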 Conditions: P. falciparum 3D7 erythrocytic growth, LDH absorbance, 72 h; at 2 µM; stronger effect = higher value.
For experiment [5], the target named is Calcium-dependent protein kinase 1 (Plasmodium falciparum (isolate 3D7)) (UniProt P62344). As to the kind of experiment: PfCDPK1 kinase inhibitors, biochemical, TCAMS library (AID 1159585; cut-off not given, nearly all actives have IC50 up to about 0.98 µM;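 further: inhibitors leave more ATP so luminescence rises with inhibition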). Particulars: recombinant PfCDPK1, Kinase-Glo ATP depletion luminescence.
Sequence of Calcium-dependent protein kinase 1 (Plasmodium falciparum (isolate 3D7)) (P62344 whole entry, looked up): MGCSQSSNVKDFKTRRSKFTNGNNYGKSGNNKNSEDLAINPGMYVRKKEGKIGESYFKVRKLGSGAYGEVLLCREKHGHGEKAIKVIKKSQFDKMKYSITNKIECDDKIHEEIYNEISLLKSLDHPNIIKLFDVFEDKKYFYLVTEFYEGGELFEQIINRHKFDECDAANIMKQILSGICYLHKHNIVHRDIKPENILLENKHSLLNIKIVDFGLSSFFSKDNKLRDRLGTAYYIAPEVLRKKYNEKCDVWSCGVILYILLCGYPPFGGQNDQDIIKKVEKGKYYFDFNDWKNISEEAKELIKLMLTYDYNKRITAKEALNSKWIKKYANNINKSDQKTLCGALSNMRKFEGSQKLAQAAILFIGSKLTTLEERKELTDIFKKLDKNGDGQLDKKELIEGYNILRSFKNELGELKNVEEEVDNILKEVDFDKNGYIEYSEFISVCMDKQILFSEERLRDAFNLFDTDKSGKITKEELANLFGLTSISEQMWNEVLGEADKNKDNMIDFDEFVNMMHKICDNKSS
The target of experiment [6] is Plasmodium falciparum protein kinase 6 (PK6, PF3D7_1337100) (UniProt Q8IDW1). Kind of experiment: PfPK6 kinase inhibitors, biochemical, TCAMS library (AID 1159586). Conditions: recombinant PfPK6, Kinase-Glo ATP depletion luminescence.
Sequence of Plasmodium falciparum protein kinase 6 (PK6, PF3D7_1337100) (Q8IDW1 1-305): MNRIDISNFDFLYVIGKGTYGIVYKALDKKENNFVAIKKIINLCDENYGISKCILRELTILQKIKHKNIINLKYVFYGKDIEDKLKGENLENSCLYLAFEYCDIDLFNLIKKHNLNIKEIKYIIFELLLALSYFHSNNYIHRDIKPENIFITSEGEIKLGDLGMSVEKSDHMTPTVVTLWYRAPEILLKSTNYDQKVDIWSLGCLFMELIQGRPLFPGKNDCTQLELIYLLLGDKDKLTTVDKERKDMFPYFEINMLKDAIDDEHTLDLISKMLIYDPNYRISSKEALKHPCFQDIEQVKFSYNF
For experiment [7], the target named is Protein kinase 7 (PK7), Plasmodium falciparum 3D7 (PF3D7_0213400) (UniProt Q7YTF7). Kind of experiment: inhibition of Plasmodium PK7 catalytic activity – biochemical, TCAMS antimalarial set, Kinase-Glo luminescence (AID 1159587). Conditions: recombinant PfPK7, Kinase-Glo ATP depletion luminescence.
Sequence of Protein kinase 7 (PK7), Plasmodium falciparum 3D7 (PF3D7_0213400) (Q7YTF7 1-343): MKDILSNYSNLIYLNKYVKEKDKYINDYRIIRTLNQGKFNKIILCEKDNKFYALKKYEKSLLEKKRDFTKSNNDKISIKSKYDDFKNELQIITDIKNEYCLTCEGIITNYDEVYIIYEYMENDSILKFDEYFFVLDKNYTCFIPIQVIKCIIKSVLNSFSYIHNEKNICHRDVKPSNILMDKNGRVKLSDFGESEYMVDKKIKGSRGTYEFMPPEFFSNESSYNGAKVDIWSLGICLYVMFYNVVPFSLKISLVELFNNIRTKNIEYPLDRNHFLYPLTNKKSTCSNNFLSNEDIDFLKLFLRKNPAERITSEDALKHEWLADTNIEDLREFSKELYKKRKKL
Experiment [8] has as its target Calcium-dependent protein kinase 4 (Plasmodium falciparum (isolate 3D7)) (UniProt Q8IBS5). Kind of experiment: PfCDPK4 kinase inhibitors, biochemical, TCAMS library (AID 1159588; cut-off not given, nearly all actives have IC50 up to about 0.91 µM). Particulars: recombinant PfCDPK4, Kinase-Glo ATP depletion luminescence.

Values without a mark were called inactive. For some of these results: Potency and affinity values are given separately. Active and inactive are the calls of the source. Unless noted, how the calls were made is not given here.

Sequence of Calcium-dependent protein kinase 4 (Plasmodium falciparum (isolate 3D7)) (Q8IBS5 whole entry, looked up): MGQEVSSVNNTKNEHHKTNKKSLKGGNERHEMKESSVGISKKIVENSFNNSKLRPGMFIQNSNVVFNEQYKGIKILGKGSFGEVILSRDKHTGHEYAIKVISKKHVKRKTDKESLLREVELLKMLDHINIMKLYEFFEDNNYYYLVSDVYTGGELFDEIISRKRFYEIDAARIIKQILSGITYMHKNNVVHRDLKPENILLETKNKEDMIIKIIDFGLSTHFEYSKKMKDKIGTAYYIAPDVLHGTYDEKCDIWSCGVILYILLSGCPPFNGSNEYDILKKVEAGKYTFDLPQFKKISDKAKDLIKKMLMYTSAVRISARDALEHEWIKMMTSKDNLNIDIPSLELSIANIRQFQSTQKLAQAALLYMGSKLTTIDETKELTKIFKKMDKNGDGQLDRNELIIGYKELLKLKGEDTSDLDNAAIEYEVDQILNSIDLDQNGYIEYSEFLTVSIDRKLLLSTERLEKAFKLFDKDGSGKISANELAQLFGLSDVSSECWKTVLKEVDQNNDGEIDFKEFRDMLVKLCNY
Sequence of L-lactate dehydrogenase (Plasmodium falciparum (isolate CDC / Honduras)) (Q27743 whole entry, looked up): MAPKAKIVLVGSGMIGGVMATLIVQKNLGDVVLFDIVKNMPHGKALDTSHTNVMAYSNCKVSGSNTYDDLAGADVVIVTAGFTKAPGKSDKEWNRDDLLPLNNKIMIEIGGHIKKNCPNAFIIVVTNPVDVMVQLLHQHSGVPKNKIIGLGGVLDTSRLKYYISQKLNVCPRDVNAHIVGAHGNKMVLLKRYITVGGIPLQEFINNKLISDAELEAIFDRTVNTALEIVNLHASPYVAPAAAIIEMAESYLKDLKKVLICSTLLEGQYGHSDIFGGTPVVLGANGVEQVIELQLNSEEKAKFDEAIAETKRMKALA

With `COc1ccc(Nc2nccc(NCCNC(=O)Nc3ccccc3F)n2)cc1`, the growth inhibition is 4% in experiment [1] and 85% (active) in experiment [4]. Besides, the inhibition was 4% in experiment [2] and 1% in experiment [3]. Besides, the result in experiment [5], in experiment [6], in experiment [7] and in experiment [8] was inactive.

Consider `O=C(c1cccc(-c2ccc(-c3nc4ccc(F)cc4[nH]3)s2)c1)N1CCCCC1CN1CCC(O)C1` (stereo not given), for which the growth inhibition was 85% (active) in experiment [1] and 101% (active) in experiment [4]. Besides, the figures for the inhibition in experiment [2] and in experiment [3] were 23% and 2%, respectively. Also, the result in experiment [5], in experiment [6], in experiment [7] and in experiment [8] was inactive.

Consider `COc1cc(NC(=O)c2cccs2)c(C(=O)NCc2ccc(C)cc2)cc1OC`, for which the growth inhibition in experiment [1] is 88% (active); in experiment [4], 93% (active). Also, the inhibition was 3% in experiment [2] and -2% in experiment [3]. Moreover, the outcome in experiment [5], in experiment [6], in experiment [7] and in experiment [8] was inactive.

Take `CC(C)=CCc1c(-c2ccc(O)cc2O)oc2c3c(cc(O)c2c1=O)OC(C)(C)C=C3`: the growth inhibition is 8% in experiment [1] and 89% (active) in experiment [4]. The inhibition in experiment [2] was 1%; in experiment [3], 5%. The outcome in experiment [5], in experiment [6], in experiment [7] and in experiment [8] was inactive.

Turning to `O=C(/C=C/c1cccs1)NCC(NCCCNc1cc(=O)c2ccccc2[nH]1)c1cc(Br)cc(Br)c1` (stereo not given), the growth inhibition in experiment [1] is 58% (active); in experiment [4] it was 100% (active). The inhibition in experiment [2] and in experiment [3] was 0% in each case. Besides, the outcome in experiment [5], in experiment [6], in experiment [7] and in experiment [8] was inactive.

For the molecule `COc1ccc2c(NN=C(C)c3ccccn3)cc(C)nc2c1`, the growth inhibition in experiment [1] was 51% (active); in experiment [4], 102% (active). For the same molecule, the inhibition in experiment [2] was 33%; in experiment [3], -5%. Also, the result in experiment [5], in experiment [6], in experiment [7] and in experiment [8] was inactive.

For `CN(C)CCNC(=O)[C@H](CC1CCCCC1)NC(=O)c1ccc(O)c(-c2ccc(Cl)c(Cl)c2)c1`, the growth inhibition in experiment [1] was 97% (active); in experiment [4] it was 98% (active). The values for the inhibition in experiment [2] and in experiment [3] were 0% and -4%, respectively. The outcome in experiment [5], in experiment [6], in experiment [7] and in experiment [8] was inactive.

`COc1ccc2nccc([C@@H](O)CN3CCC(NCCOc4c(C)cccc4F)CC3)c2c1`: the figures for the growth inhibition in experiment [1] and in experiment [4] were 95% (active) and 100% (active), respectively. Moreover, the values for the inhibition in experiment [2] and in experiment [3] were 4% and -5%, respectively. Besides, the outcome in experiment [5], in experiment [6], in experiment [7] and in experiment [8] was inactive.

On to `N#Cc1ccc(N[C@@H](CC2CCCCC2)C(=O)NCc2cc(F)c(F)cc2F)c2ccccc12`, for which the growth inhibition in experiment [1] was 39%; in experiment [4], 94% (active). Further, the inhibition in experiment [2] is 12%; in experiment [3], -3%. Also, the result in experiment [5], in experiment [6], in experiment [7] and in experiment [8] was inactive.

Consider `O=C(Nc1ccc(I)cc1)Nc1ccc(Cn2ncc(N3CCCNCC3)c(Cl)c2=O)cc1`, for which the values for the growth inhibition in experiment [1] and in experiment [4] were 30% and 86% (active), respectively. Also, the values for the inhibition in experiment [2] and in experiment [3] were 35% and 0%, respectively. Also, the outcome in experiment [5], in experiment [6], in experiment [7] and in experiment [8] was inactive.

Consider `O=S(=O)(Nc1ccc(CCN2CCC(N3CCCCC3)CC2)cc1)c1cccc(C(F)(F)F)c1`, for which the growth inhibition in experiment [1] is 15%; in experiment [4], 101% (active). Moreover, the inhibition is 20% in experiment [2] and -3% in experiment [3]. Further, the result in experiment [5], in experiment [6], in experiment [7] and in experiment [8] was inactive.

Turning to `O=C(Nc1nc(-c2ccccn2)cs1)c1ccccc1COc1ccccc1`, the growth inhibition in experiment [1] is 42%; in experiment [4] it was 83% (active). For the same molecule, the inhibition in experiment [2] is 34%; in experiment [3], -2%. Besides, the result in experiment [5], in experiment [6], in experiment [7] and in experiment [8] was inactive.

On to `COc1ccc2nc(C)cc(NN=Cc3cccc(F)c3)c2c1`, for which the growth inhibition in experiment [1] and in experiment [4] was 100% (active) each time. The inhibition in experiment [2] is 2%; in experiment [3] it was 1%. The outcome in experiment [5], in experiment [6], in experiment [7] and in experiment [8] was inactive.

In the case of `CCC(=O)Oc1ccc(NC(=O)c2cccc(OC)c2)cc1`, the growth inhibition in experiment [1] was 3%; in experiment [4], 98% (active). Also, the values for the inhibition in experiment [2] and in experiment [3] were 17% and 6%, respectively. The result in experiment [5], in experiment [6], in experiment [7] and in experiment [8] was inactive.

With `O=C(Nc1ccc(Cl)c(Cl)c1)C1CCC(=O)N1[C@@H](Cc1ccccc1)C(=O)NCCc1ccc(Cl)cc1` (stereo not given in full), the growth inhibition in experiment [1] is -9%; in experiment [4], 95% (active). Also, the values for the inhibition in experiment [2] and in experiment [3] were 3% and 0%, respectively. Besides, the outcome in experiment [5], in experiment [6], in experiment [7] and in experiment [8] was inactive.

Take `CN1CCN(c2cccc(-c3nnc(-c4ccc(OCC(=O)NCc5cccc(C(F)(F)F)c5)c([N+](=O)[O-])c4)o3)c2)CC1`: the growth inhibition in experiment [1] was 72% (active); in experiment [4] it was 90% (active). The inhibition in experiment [2] is 25%; in experiment [3], 2%. Further, the result in experiment [5], in experiment [6], in experiment [7] and in experiment [8] was inactive.

`COC(=O)c1ccc(-c2ccc(-c3cccnc3)cc2C)cc1`: the growth inhibition in experiment [1] was 98% (active); in experiment [4], 100% (active). In addition, the results for the inhibition in experiment [2] and in experiment [3] were 81% (active) and 3%, respectively. Further, the outcome in experiment [5], in experiment [6], in experiment [7] and in experiment [8] was inactive.

Take `Cc1cccc2[nH]c(-c3cccc(-c4cccc(C(=O)NCc5nccn5C)c4)c3)nc12`: the growth inhibition in experiment [1] was 50% (active); in experiment [4], 99% (active). For the same molecule, the inhibition in experiment [2] is 22%; in experiment [3] it was 8%. For the same molecule, the result in experiment [5], in experiment [6], in experiment [7] and in experiment [8] was inactive.

For `C[C@H](Cc1ccc(C(=O)OC(c2ccccc2)c2ccccc2)cc1)NC[C@H](O)c1ccccc1`, the values for the growth inhibition in experiment [1] and in experiment [4] were 98% (active) and 100% (active), respectively. Also, the inhibition was 83% (active) in experiment [2] and -3% in experiment [3]. Besides, the result in experiment [5], in experiment [6], in experiment [7] and in experiment [8] was inactive.

Turning to `O=C(Nc1ccc(Oc2cccnc2)cc1)C1CCN(Cc2cc(Cl)ccc2O)CC1`, the growth inhibition was 1% in experiment [1] and 83% (active) in experiment [4]. Also, the inhibition in experiment [2] was 37%; in experiment [3], -2%. Besides, the result in experiment [5], in experiment [6], in experiment [7] and in experiment [8] was inactive.

(Values after PubChem BioAssay.)
